# From PubChem
# NTMT1 inh: inhibitors of human N-terminal methyltransferase NTMT1. NTMT1 MTase-Glo SAH luminescence, purified enzyme. Potency, µM (doses to about 114 µM), without a hit: at the highest dose activity change, negative = inhibition, actives largely listed as inhibitors. Q9BV86. 2.5% of 59,000 active. AID 1645870;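 further: potency means the concentration at half of the fitted maximal effect; plate controls were DMSO vehicle for no effect and no enzyme for full effect; nearly all actives have a fitted effect of over 65% in size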
# Target sequence (Q9BV86 whole entry, looked up): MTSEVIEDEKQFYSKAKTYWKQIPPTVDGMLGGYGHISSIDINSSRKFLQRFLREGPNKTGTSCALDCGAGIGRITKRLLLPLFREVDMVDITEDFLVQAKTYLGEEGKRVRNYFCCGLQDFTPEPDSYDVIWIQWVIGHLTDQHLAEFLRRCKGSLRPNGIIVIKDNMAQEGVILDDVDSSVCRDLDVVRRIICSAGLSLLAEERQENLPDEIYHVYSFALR
# B2AR arrestin ag: ADRB2 beta-arrestin recruitment; P07550; HTLA Tango cells, beta-arrestin recruitment, luciferase luminescence, 18 h; Potency, µM (highest dose often 46.1 µM), most hits filed as activators; 44,000 tested, under 10 active; AID 1347077;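 further: potency means the concentration at half of the fitted maximal effect; 0% = DMSO and full agonism = EC100 isoproterenol or metaproterenol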
# Target sequence (P07550 whole entry, looked up): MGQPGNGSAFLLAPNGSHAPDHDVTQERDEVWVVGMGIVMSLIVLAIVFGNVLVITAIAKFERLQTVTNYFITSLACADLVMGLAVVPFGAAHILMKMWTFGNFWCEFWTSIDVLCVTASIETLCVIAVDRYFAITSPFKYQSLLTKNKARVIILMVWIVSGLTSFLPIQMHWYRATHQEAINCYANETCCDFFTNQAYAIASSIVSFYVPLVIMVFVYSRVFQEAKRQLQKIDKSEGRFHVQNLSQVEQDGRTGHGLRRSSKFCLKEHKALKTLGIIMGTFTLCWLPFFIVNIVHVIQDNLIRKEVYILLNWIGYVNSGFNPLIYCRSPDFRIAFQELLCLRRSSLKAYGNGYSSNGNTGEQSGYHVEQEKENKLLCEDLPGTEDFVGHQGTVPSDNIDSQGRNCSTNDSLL
#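 Luminescence read-out: arrestin recruitment to recombinant beta2-AR releases tTA, inducing luciferase. Cells exposed 18 hr at 37 degrees C to up to 46 microM compound; %Activity from corrected signal, concentration-response curves classified by r2, magnitude and efficacy.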
# GALK inhibitor: inhibitors of human galactokinase (GALK). P51570. recombinant GALK, Kinase-Glo ATP luminescence, 1 h. Potency, µM (highest dose often 57.5 µM), inactives show at the highest dose activity, negative = inhibition, hits mostly inhibitors. 44,000 tested, under 10 active. AID 1347072;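 further: plate controls were full GALK reaction for no effect and reaction lacking GALK for full effect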
#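 Luminescent ATP-depletion readout (Kinase-Glo Plus, 10 min) after 1 h RT reaction of 5 nM GALK, 35 uM ATP, 100 uM galactose, pH 8.0 HEPES buffer. Decreased kinase activity scored as inhibition.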
# TSG101-PTAP inh: inhibitors of HIV-1 PTAP binding to human TSG101, validation; Q99816; Fluorescence polarization, FITC-PTAP peptide/Tsg101, 20 min; Potency, µM (titrated, usually from 115 µM), actives largely listed as inhibitors; 44,000 tested, under 10 active; further: potency means the concentration at half of the fitted maximal effect; 0% is about no effect
#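 Compounds pinned into 10 uM Tsg101 binding domain, then 50 nM FITC-PTAP peptide added in pH 7.5 HEPES buffer; FP read after 20 min, room temperature. Total S+P intensity flags fluorescent compounds; active cut-off <25 µM, efficacy <60%.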
# GALC G270D act: raises human GALC G270D mutant activity in cells | P54803 | 0.1% of 45,000 active | 145M-Twi-hGALC-G270D cells, HMU-beta-Gal fluorescence, 48 h | Potency, µM (highest dose often 57.5 µM), most hits filed as activators; further: potency means the concentration at half of the fitted maximal effect; 0% is about no effect; nearly all actives have a fitted effect of over 65% in size
#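 qHTS, 1536-well; 145M-Twi-hGALC-G270D cells (WT line also made) in DMEM/F12 + 10% FBS; compound incubation on live cells; HMU-β-gal 0.1 mM final, pH 5.2, NaTC; carbonate stop; fluorescence increase = enhanced residual activity.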
# DRV1 agonist: activates human resolvin D1 receptor GPR32. activation, % at 76.9 µM. CHO-K1 GPR32 beta-arrestin PathHunter luminescence, 90 min; zero percent set by DMSO-only wells. 2.5% of 48,000 active. O75388;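 active means activation of at least 60% and not above a set upper limit, about 1 call in 100 departs from these limits; inconclusive means activation of 40% to 60%, or above that upper limit; inactive means activation under 40%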; further: 0% is about no effect
#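 CHO-K1 cells stably expressing ProLink-tagged GPR32 and Enzyme Activator-tagged beta-arrestin were seeded at 2,500 cells/well overnight, exposed to compounds for 90 min at 37 °C, then read by beta-Gal complementation chemiluminescence after 1 h detection reagent.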
# Starred values were filed as active, the others as inactive; i = inactive; ? = inconclusive; / = no result shown; ! = not confirmed by another sample; [ ] = another dose, or the depositor's remark. Shown are actives, neighbours in structure and some others; about 3.6% of the full set was active somewhere. Unless noted, the call rests on the fitted dose curve; in most records, active means well fitted curve in the direction sought with a large enough effect; inconclusive means small, poorly fitted or top-dose-only effect, or another doubt; inactive means no such curve, though single readings can be large; an effect the other way counts as inactive or inconclusive.
SMILES,NTMT1 inh,B2AR arrestin ag,GALK inhibitor,TSG101-PTAP inh,GALC G270D act,DRV1 agonist
Oc1cc(O)cc(/C=C/c2ccc(O)c(O)c2)c1,35µM*,/,/,/,/,17
O=C1Nc2ccccc2/C1=C/c1cc(Cl)c(O)c(Cl)c1,35µM*!,/,/,/,/,/
COc1ccc(-c2cnc3c(-c4cccc5ncccc45)cnn3c2)cc1,-2%[57.5 µM],/,/,/,/,/
CC(C)COc1ccc(C(=O)Nc2onc3c2CCCC3)cc1,-3%,i,4%,i,i,114*
COc1ccc(OC)c(CCNC(=O)CS(=O)(=O)Cc2nc(-c3cccc(Cl)c3)oc2C)c1,4%,i,7%,i,i,88*
O=C(Nc1nc2n(n1)C(c1ccccc1)C=C(c1ccc(Cl)cc1)N2)c1ccco1 (stereo not drawn),6%,i,3%,i,i,-2
COc1ccccc1/C=C/C(=O)NCCc1nc2ccccc2n1CCOc1ccc(C)cc1,15%,/,/,/,/,/
CC(C)(C)c1ccc(NC(=O)N2CCN(c3ncccc3Cl)CC2)cc1,6%[57.5 µM],/,/,/,/,/
COc1cccc(NC(=O)CSc2nc3ccc(NC(=O)c4cccs4)cc3s2)c1,9%,i,-6%,i,i,95*
CCCc1nnc(-c2cnn(C)c2N)n1CCCn1ccnc1,8%,/,/,/,/,/
CCCCN(CCCC)CCCNC(=O)Cn1cc2c(n1)-c1c(oc(C(=O)N3CCCC3)c1C)CC2,-12%,?,0%,i,i,-21
COc1ccc(C(Nc2ccccn2)c2ccc3ccc(C)nc3c2O)cc1C (stereo not drawn),11%,i,0%,i,i,90*
COc1ccc(CCN(C)CCCOc2nsc(-c3ccccc3)n2)cc1OC,-4%[57.5 µM],/,/,/,/,/
O=C(c1cc(Cc2n[nH]c(=O)c3ccccc23)ccc1F)N1CCCNCC1,5%[57.5 µM],/,/,/,/,/
O=C(NC1CCCc2c1cnn2-c1ccc(F)cc1F)c1ccn[nH]1 (stereo not drawn),-4%,/,/,/,/,/
Cc1nn(C)c2c1c(C(F)(F)F)cc(=O)n2CC(=O)N1CCCCC1C (stereo not drawn),7%,i,2%,i,i,80*
O=C(CCNS(=O)(=O)c1ccc2c(c1)CCN2C(=O)C1CC1)N1CCN(c2ccccc2F)CC1,17%,i,-3%,i,i,71*
COc1ccc(-c2cc3ccc(O)c(CN4CCCC(C)C4)c3oc2=O)cc1 (stereo not drawn),-4%,i,-3%,i,i,3
O=c1[nH]cnc2nc[nH]c12,22µM*,/,/,/,i,82*
CN1C(N)=N[C@](C)(c2cc(NC(=O)c3ccc(F)cn3)ccc2F)CS1(=O)=O,-8%,/,/,/,/,/
O=C1Nc2ccc(I)cc2C1=Cc1cc(Br)c(O)c(Br)c1,17µM*,/,/,/,/,/
CC(=O)c1ccc(C(=O)Nc2nnc(-c3ccco3)o2)cc1,3%,/,/,/,/,/
O=C(Cc1ccc(Cl)c(Cl)c1)Nc1ccc([S+](=O)([O-])Nc2nnc(-c3ccccn3)s2)cc1,79µM*,/,/,/,/,/
COc1ccc2c(CNCc3cccs3)c(C(=O)O)n(Cc3ccccc3)c2c1,-2%,i,0%,i,i,44
O=S(=O)(NCC(Nc1ccc(Cl)cc1)c1ccccc1)c1ccccc1 (stereo not drawn),12%,i,7%,i,i,109*
SMILES,NTMT1 inh,B2AR arrestin ag,GALK inhibitor,TSG101-PTAP inh,GALC G270D act,DRV1 agonist
CCOc1ccc(C(=O)Oc2ccc(-c3nc4ccccc4[nH]3)cc2)cc1,12%,/,/,/,/,/
CO[C@H]1c2cc(C(C)C)c(O)c(O)c2[C@@]23CCCC(C)(C)C2[C@@H]1OC3=O (stereo partly drawn),-7%[29.8 µM],/,/,/,/,/
CCOC(=O)c1cccc(NS(=O)(=O)c2ccc3[nH]c4c(c3c2)CCCC4)c1,?,i,3%,i,i,82*
COc1ccc(NS(=O)(=O)c2ccc3nc(-c4ccccc4)[nH]c3c2)cc1,-4%,i,3%,i,i,116*
O=C(CSc1nc(-c2ccc(F)cc2)nc2c1Cc1ccccc1O2)Nc1cccc(C(=O)O)c1,6.3µM*,i,1%,i,i,0
CO[C@H]1O[C@@H]2O[C@@]3(C)CCC4[C@H](C)CCC([C@H]1C)[C@]42OO3 (stereo partly drawn),3%[57.5 µM],/,/,/,/,/
CN1CCCN(C(=O)c2cccc(-c3ccc(/C=C4/C(=O)Nc5ccc(Cl)cc54)o3)c2)CC1,11µM*,/,/,/,/,/
COCCOc1ccc2c(c1)ncn2-c1ccc2cccc(N3CCC(N)CC3)c2n1,35µM*!,/,/,/,/,/
O=C1Cc2cc(C(=O)c3ccco3)ccc2N1,-5%,/,/,/,/,/
Cc1ccc2nc3sc(C(=O)N4CCOCC4)cc3cc2c1,1%[57.5 µM],/,/,/,/,/
Nc1nc(OC(c2ccc(-c3cccc(F)c3)cc2)C(F)(F)F)cc(-c2ccc(C[C@@H](N)C(=O)O)cc2)n1 (stereo partly drawn),5%,/,/,/,/,/
Cc1ccc(NC(CNS(=O)(=O)c2ccc(Cl)cc2)c2ccccc2)cc1 (stereo not drawn),-1%,i,-5%,i,i,45
Cc1ccccc1NC(=O)Cn1c(=O)n(CCCC(=O)NCc2ccc3c(c2)OCO3)c(=O)c2ccccc21,89µM*,i,6%,i,i,-6
COC(=O)C#Cc1ccc([N+](=O)[O-])cc1,0%,/,/,/,/,/
COc1cc(OC)c(/C=C2/C(=O)Nc3ccccc32)c(OC)c1,/,/,/,/,/,2
O=Cc1ccc(O)c(O)c1O,18µM*,/,/,/,i,-7
CCOc1ccc(C2Nc3ccccc3-c3nnc(SCc4ccccc4)nc3O2)cc1OC (stereo not drawn),4%,i,-2%,i,i,9
N#Cc1ccc(NC(=O)Nc2nnc(-c3ccncc3)s2)cc1,-13%,/,/,/,/,/
COc1ccc(C(=O)/C=C/c2cn(CC(O)CN(CC(C)C)CC(C)C)c3ccccc23)cc1 (stereo not drawn),14%,i,1%,i,22µM*,-3
